The panel holds about 83,000 compounds, 20% with a hit somewhere; the sample as a whole holds those more often.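 For each line, cells grew in 96-well plates with the test compound present at a single concentration for 48 hours.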 Calls of active or inactive are those of the source. Rule for the calls: active = growth percent below 10; inactive = the rest.
What was measured:
Experiment in all cases: NCI-60 one-dose screen, 48 h (100 = growth as untreated, 0 = no growth, -100 = all killed)
NCI-H322M lung = conditions: 10 µM unless noted
HOP-62 NSCLC = conditions: 10 µM unless noted
NCI-H522 lung = conditions: 10 µM unless noted
SF-295 CNS = conditions: 10 µM unless noted
HT29 colon = conditions: 10 µM unless noted
U251 CNS = conditions: 10 µM unless noted
EKVX NSCLC = conditions: 10 µM unless noted
UO-31 renal = conditions: 10 µM unless noted
CAKI-1 renal = conditions: 10 µM unless noted
A498 renal = conditions: 10 µM unless noted
CCRF-CEM leukemia = conditions: 10 µM unless noted
OVCAR-5 ovarian = conditions: 10 µM unless noted
SK-OV-3 ovarian = conditions: 10 µM unless noted
HS 578T breast = conditions: 10 µM unless noted
HOP-92 NSCLC = conditions: 10 µM unless noted
MOLT-4 leukemia = conditions: 10 µM
T-47D breast = conditions: 10 µM unless noted
A549/ATCC NSCLC = conditions: 10 µM unless noted

Measured: growth

CC(=O)N1N=C(c2ccccc2)CC1c1sc(N(CCCl)CCCl)nc1Cl (centres undefined)
inactive: NCI-H322M lung 90.6% | HOP-62 NSCLC 90% | NCI-H522 lung 72.2% | SF-295 CNS 92.5% | HT29 colon 93.9% | U251 CNS 92.6% | EKVX NSCLC 90.9% | UO-31 renal 80% | CAKI-1 renal 80.2% | A498 renal 97.5% | CCRF-CEM leukemia 93.5% | OVCAR-5 ovarian 98.4% | SK-OV-3 ovarian 89.4% | HS 578T breast 88%

CN(C)P1(N(C)C)=NP(N(C)C)(N(C)C)=NP(N(C)C)(N(C)C)=N1
inactive: NCI-H322M lung 98.8% | HOP-62 NSCLC 99% | HOP-92 NSCLC 76% | SF-295 CNS 101% | HT29 colon 104% | U251 CNS 97.9% | UO-31 renal 83.1% | CAKI-1 renal 79% | A498 renal 108% | MOLT-4 leukemia 102% | OVCAR-5 ovarian 104% | SK-OV-3 ovarian 106% | HS 578T breast 114% | T-47D breast 103%

CC(=O)OC1CCC2(C)C(=CCC3C4CC(CN5CC5)C(=O)C4(C)CCC32)C1 (centres undefined)
inactive: HOP-62 NSCLC 121% | HOP-92 NSCLC 92.1% | A549/ATCC NSCLC 94.1% | SF-295 CNS 95.5% | HT29 colon 85.2% | CAKI-1 renal 88% | A498 renal 86.7% | CCRF-CEM leukemia 18.3% | MOLT-4 leukemia 15.6% | OVCAR-5 ovarian 97.7% | SK-OV-3 ovarian 98.2% | HS 578T breast 87.5%
active: NCI-H522 lung -78.4% | T-47D breast -11.8%

CC(=O)N(C)C1=Nc2ccc(Cl)cc2C(c2ccccc2)=[N+]([O-])C1
inactive: NCI-H322M lung 82.6% | HOP-62 NSCLC 96.3% | HOP-92 NSCLC 92.5% | SF-295 CNS 107% | HT29 colon 104% | U251 CNS 111% | EKVX NSCLC 115% | UO-31 renal 80.7% | CAKI-1 renal 99.8% | A498 renal 106% | CCRF-CEM leukemia 125% | OVCAR-5 ovarian 102% | SK-OV-3 ovarian 102% | HS 578T breast 111% | T-47D breast 94.9%

CNC(=O)Oc1ccccc1-c1ccccc1
inactive: HOP-62 NSCLC 103% | HOP-92 NSCLC 101% | NCI-H522 lung 85.9% | A549/ATCC NSCLC 96.2% | SF-295 CNS 94.5% | UO-31 renal 81.8% | CAKI-1 renal 95.5% | A498 renal 93.2% | CCRF-CEM leukemia 94.1% | MOLT-4 leukemia 96% | OVCAR-5 ovarian 111% | HS 578T breast 107% | T-47D breast 105%

CCC[CH2][Sn]1([CH2]CCC)[O]C(=O)c2cccc([N+](=O)[O-])c2C(=O)[O]1
inactive: A549/ATCC NSCLC 42.4% | SK-OV-3 ovarian 12.2%
active: HOP-62 NSCLC -90.7% | HOP-92 NSCLC -91.7% | NCI-H522 lung -94.8% | SF-295 CNS -36.9% | HT29 colon -75% | CAKI-1 renal -93.4% | A498 renal -94.5% | CCRF-CEM leukemia -47.7% | MOLT-4 leukemia -24.4% | HS 578T breast -11.6%

C1CN1c1nc(N2CC2)nc(N2CC2)n1
inactive: NCI-H322M lung 78.1% | HOP-62 NSCLC 31.3% | SF-295 CNS 14.2% | HT29 colon 44.9% | EKVX NSCLC 86.3% | A498 renal 57.9% | CCRF-CEM leukemia 15.6% | MOLT-4 leukemia 10.5% | OVCAR-5 ovarian 64.5% | SK-OV-3 ovarian 38.1% | HS 578T breast 72.3% | T-47D breast 26.7%
active: NCI-H522 lung -12.1% | U251 CNS 7.27% | UO-31 renal 1.86% | CAKI-1 renal 6.72%

COc1ccc(/C=C(/C(=O)N2CCCC2)c2cc(OC)c(OC)c(OC)c2)cc1N
inactive: NCI-H322M lung 48.1% | HOP-92 NSCLC 46.1% | A549/ATCC NSCLC 41.1% | SF-295 CNS 17.5% | U251 CNS 31% | EKVX NSCLC 52.8% | UO-31 renal 51.7% | CCRF-CEM leukemia 19% | OVCAR-5 ovarian 54.5% | SK-OV-3 ovarian 28.7% | HS 578T breast 15.2% | T-47D breast 37.8%
active: NCI-H522 lung 3.14% | HT29 colon 9.12% | A498 renal -0.924%

O=C(O)c1cccc(CCl)c1
inactive: NCI-H322M lung 107% | HOP-62 NSCLC 108% | HOP-92 NSCLC 84.3% | A549/ATCC NSCLC 96% | HT29 colon 102% | U251 CNS 96.7% | UO-31 renal 90.3% | CAKI-1 renal 106% | A498 renal 117% | MOLT-4 leukemia 93.2% | OVCAR-5 ovarian 102% | SK-OV-3 ovarian 99.7% | T-47D breast 96.3%

COc1ccc(/C=C\c2cc(OC)c(OC)c(OC)c2)cc1N/C=C\C(=O)c1c[nH]c2ccccc12
inactive: NCI-H322M lung 40.6% | HOP-62 NSCLC 39.3% | A549/ATCC NSCLC 28.4% | U251 CNS 15.5% | UO-31 renal 26.4% | MOLT-4 leukemia 14.4% | HS 578T breast 37.5% | T-47D breast 81.7%
active: NCI-H522 lung -9.96% | SF-295 CNS -11.8% | HT29 colon -3.93% | A498 renal -13.6% | CCRF-CEM leukemia 5.7%

Reference: PubChem BioAssay (NCI)
